Results on six compounds are retold here after ChEMBL document CHEMBL3433997, “St. Jude Leishmania screening dataset” (2016).

Each structure is given as a SMILES string.

Format in all cases: functional
Assay [1] has as its target Solute carrier family 2, facilitated glucose transporter member 1 (Homo sapiens) (UniProt P11166). Description: ST_JUDE_LEISH: Cytotoxicity at 2uM final concentration against transgenic Leishmania Mexicana promastigotes LmGLUT1 that are glucose transport deficient and complemented with the human glucose transporter GLUT1. Activity is measured by DNA content using SYBR green in vitro.

Assay [2] concerns the target Hexose transporter 1 (Plasmodium falciparum) (UniProt O97467). Put plainly: ST_JUDE_LEISH: Cytotoxicity at 2uM final concentration against transgenic Leishmania Mexicana promastigotes LmPfHT that are glucose transport deficient and complemented with the Plasmodium falciparum hexose transporter. Activity is measured by DNA content using SYBR green in vitro.
In assay [3] the target is Glucose transporter (Leishmania mexicana) (UniProt O61059). Put plainly: ST_JUDE_LEISH: Cytotoxicity at 2uM final concentration against transgenic Leishmania Mexicana promastigotes LmGT2 that are glucose transport deficient and complemented with the L. Mexicana glucose transporter 2. Activity is measured by DNA content using SYBR green in vitro.

Sequence of Solute carrier family 2, facilitated glucose transporter member 1 (Homo sapiens) (P11166 whole entry): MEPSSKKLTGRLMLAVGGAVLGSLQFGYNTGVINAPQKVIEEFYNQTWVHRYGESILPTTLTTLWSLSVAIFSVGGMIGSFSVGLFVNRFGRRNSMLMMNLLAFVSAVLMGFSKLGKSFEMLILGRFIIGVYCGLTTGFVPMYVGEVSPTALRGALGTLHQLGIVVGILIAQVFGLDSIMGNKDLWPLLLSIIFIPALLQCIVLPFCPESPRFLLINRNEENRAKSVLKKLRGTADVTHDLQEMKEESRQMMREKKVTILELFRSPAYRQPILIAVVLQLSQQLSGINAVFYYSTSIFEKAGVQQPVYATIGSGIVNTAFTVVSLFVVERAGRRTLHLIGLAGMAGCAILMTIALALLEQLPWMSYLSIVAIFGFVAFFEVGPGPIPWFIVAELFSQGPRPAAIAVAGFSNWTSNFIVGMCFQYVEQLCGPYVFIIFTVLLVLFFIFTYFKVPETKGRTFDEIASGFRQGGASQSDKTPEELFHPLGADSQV

A word on the inhibition: it is the change of the read-out against control, counted positive when it falls. For `Clc1ccc(CNc2ccnc(NCCc3coc4ccccc34)n2)c(Cl)c1`, the inhibition in assay [1] came to 5.99%; in assay [2], 6.11%; in assay [3], 0.66%.

For the compound `Cc1ccc2c(OCCN3CCC(Cc4ccc5c(c4)NC(=O)CO5)CC3)cc(F)cc2n1`, the inhibition in assay [1] stood at 3.49%; in assay [2], 2.13%; in assay [3], 0.63%.

Regarding `O=C(CNc1ccc(Cl)c(S(=O)(=O)N2CCCC2)c1)Nc1ccc(Br)cc1F`, the inhibition in assay [1] is -2.34%; in assay [2], 1.47%; in assay [3], 1.03%.

For the compound `CC(C)(C)OC(=O)C1CCCN(Cc2ccc(-c3cccc(-c4nc5ccccc5[nH]4)c3)cc2)C1` (stereo not drawn), the inhibition is 3.21% in assay [1], 3.25% in assay [2] and 0.78% in assay [3].

Regarding `CCOC(=O)c1nc(-c2cc(Cl)nc(Cl)c2)[nH]c1NC(=S)NCc1ccc(NS(C)(=O)=O)cc1`, the inhibition is -2.02% in assay [1], -1.98% in assay [2] and -1.67% in assay [3].

For the compound `O=C(N[C@H]1CCCC[C@H]1C(=O)O)c1ccccc1`, the inhibition in assay [1] is 0.5%; in assay [2], 1.61%; in assay [3], 0.81%.
